For 42 compounds, inhibition results are on record in PubChem BioAssay AID602449 (Sanford-Burnham Center for Chemical Genomics, 2012).

A word on the inhibition: it is the relative decrease from the control value, in per cent.

About 5,000 (1.4%) of roughly 360,000 compounds were called active.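 How the source made its calls: active means inhibition of 50% or more, scaled per plate between neutral and stimulator controls; inactive means the rest.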 The full list was thinned out, with actives kept by preference.

A short description of the assay: mitochondrial permeability transition pore inhibitors, primary screen, biochemical, isolated mouse mitochondria, absorbance (AID 602449).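 Further: 0% = DMSO wells given calcium and 100% = 1 mM EGTA wells.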 As to conditions: Ca2+ swelling absorbance, 30 min, at 10 µM, stronger effect = higher value.
As for `CCCCCOc1ccc(CSC2=NCCN2)cc1[N+](=O)[O-]`, the inhibition was -1.4% (inactive).
`CCCOC(=O)CC1C(=O)NCCN1Cc1ccc(F)cc1` (configuration not stated): the inhibition was 0.6% (inactive).
Consider `CC(C)CCOc1ccc(C(=O)C[N+]2(C)CCOCC2)cc1`, for which the inhibition is -1.9% (inactive).
Take `CCOC(=O)C1=C(CC)Nc2ccccc2N=C1N`: the inhibition is 1.2% (inactive).
As for `CN(Cc1ccc(F)cc1Cl)S(=O)(=O)c1cccs1`, the inhibition is -2.3% (inactive).
With `CC1(C)CC(=O)c2sc(N)nc2C1`, the inhibition is 83.2% (active).
Consider `COc1cc(/C=N/N=C(\N)c2nonc2N)cc(OC)c1OC`, for which the inhibition was -1.6% (inactive).
With `CCOC(=O)c1ccc(NC(=S)N2CCCC2)cc1`, the inhibition is -9.2% (inactive).
As for `CN(c1ccccc1)S(=O)(=O)c1cccc(NC(=O)Cc2c(F)cccc2Cl)c1`, the inhibition is 18.1% (inactive).
Take `O=C(Nc1nc2ccc([N+](=O)[O-])cc2s1)c1ccc(S(=O)(=O)N2CCCc3ccccc32)cc1`: the inhibition was 78.1% (active).
With `O=C(c1ccc(Cl)cc1)c1ccc(OCC(O)CN2CCCCC2)cc1` (configuration not stated), the inhibition was 96.3% (active).
Turning to `CCOc1ccc(S(=O)(=O)Nc2nccs2)cc1`, the inhibition is 0.5% (inactive).
As to `O=C(Nc1ccc(OC(F)(F)F)cc1)c1ccc2c(c1)no[n+]2[O-]`, the inhibition was 82.5% (active).
For `COC(=O)[C@@]12C[C@@H](CC(=O)NCCCCc3ccccc3)C(=O)N(CCc3ccc(OC)c(OC)c3)C1=CCC(C)(C)C2`, the inhibition was -2.6% (inactive).
For `COc1cc(C(=O)Nc2cc(C(F)(F)F)ccc2-n2cncn2)cc(OC)c1OC`, the inhibition was -0.1% (inactive).
`COc1cccc(CNS(=O)(=O)c2ccc3c(c2)CC(C)N3C(=O)C2CCC2)c1` (configuration not stated): the inhibition was 90.4% (active).
For the compound `O=C(NC(Cc1c[nH]c2ccccc12)C(=O)O)/C(=C/c1ccco1)NC(=O)c1ccccc1` (configuration not stated), the inhibition is -1% (inactive).
Regarding `CC(C)S(=O)(=O)c1csc(NC(=O)Nc2ccc(Cl)cc2)c1Cl`, the inhibition is 88.8% (active).
For `COc1ccccc1C(=O)Nc1ccc(Nc2ccccc2)cc1`, the inhibition is 0.9% (inactive).
`O=C(CSCc1ccc(Br)cc1)Nc1ccc(S(=O)(=O)N2CCCCCC2)cc1`: the inhibition was 58.6% (active).
Under `O=C(NCc1cn2ccsc2n1)Nc1cccc(Cl)c1` stands -1.5% (inactive).
On to `COCCn1c(SCC(=O)Nc2cc(OC)ccc2OC)nc2c(c1=O)SC(C)C2` (configuration not stated), for which the inhibition was 1.2% (inactive).
As to `COc1ccc(NC(=O)CN(C)C(=O)c2ccc(NC3CC3)c([N+](=O)[O-])c2)cc1`, the inhibition is 0.5% (inactive).
As to `O=C(NCCNc1ccc([N+](=O)[O-])cc1Cl)c1ccccc1F`, the inhibition is 1% (inactive).
With `CCOC(=O)c1ccc(NC(=O)CS(=O)(=O)c2cn(CC)c3ccccc23)cc1` the figure was 1% (inactive).
`CCN1CCC(O)(/C=C/c2ccc(C)cc2)C(C(=O)/C=C/c2ccc(C)cc2)C1` (configuration not stated): the inhibition is 58.4% (active).
With `CCCCNC(=O)CSc1nc2ccc(NC(=O)CSc3nnc(N)s3)cc2s1` the figure was 15.3% (inactive).
As for `COc1ccc(CC(=O)Nc2ccccc2NC(=O)c2ccco2)cc1OC`, the inhibition was 2.5% (inactive).
`O=C(CN1CCOCC1)N1CCCc2c1c(=O)oc1ccc(OCc3ccccc3)cc21`: the inhibition is 5.1% (inactive).
With `CC(=O)c1cccc(NC(=O)[C@@H](NC(N)=O)C(C)C)c1` the figure was 0.5% (inactive); with `O=C(Cn1nc(CNc2ccc(Cl)cc2)[n+]2c1CCCCC2)c1ccc(Cl)cc1`, 29.5% (inactive); with `O=S(=O)(Nc1ccc(O)c2ccccc12)c1ccc(OC(F)(F)F)cc1`, 34.9% (inactive).
As for `CC(C)Oc1ccc(C(=O)Nc2cc(=O)n(C)c(=O)n2C)cc1`, the inhibition was -1.9% (inactive).
As for `COc1cccc(-c2cnc3c(NC(C)=O)cc(-c4cc(F)ccc4OC)cn23)c1`, the inhibition was -0.3% (inactive).
`COc1ccc(C(=O)O)cc1S(=O)(=O)NC1CCN(Cc2ccccc2)CC1`: the inhibition is -1% (inactive).
Turning to `C=C(C)c1cccc(C(C)(C)NC(=O)NCCN(CC)CC)c1`, the inhibition was 1.1% (inactive).
For `O=C(CC(O)(C(F)(F)F)C(F)(F)F)Nc1ccc(Cl)c(Cl)c1`, the inhibition was 84.6% (active).
With `CC1CCCCC12NC(=O)N(CC(=O)OCc1c(F)cccc1Cl)C2=O` (configuration not stated), the inhibition was 1.5% (inactive).
As to `Cc1cc(S(=O)(=O)N2CCOCC2)ccc1OCC(=O)Nc1cccc(C(F)(F)F)c1`, the inhibition is -0.9% (inactive).
As for `CC(C)(C)c1ccc(S(=O)(=O)N2CCN(C(=O)c3ccc4c(c3)C(=O)N(Cc3ccncc3)C4=O)CC2)cc1`, the inhibition is 32.6% (inactive).
In the case of `CC1Sc2ccc(C(=O)NCc3ccccc3Cl)cc2NC1=O` (configuration not stated), the inhibition is -1% (inactive).
As to `CC(C)=CC(=O)Nc1nnc(-c2ccc(F)cc2)s1`, the inhibition is -0.8% (inactive).
